Screening data: PubChem BioAssay, National Center for Advancing Translational Sciences (NCATS)
Only some compounds are listed: those with a hit (about 9.4% of all), similar ones and a draw of the others.
AMA1 RON2 block = qHTS for Inhibitors of AMA1-RON; Towards Development of Antimalarial Drug Lead: Primary Screen; Plasmodium falciparum AMA1 (3D7) - RON2 peptide interaction; AlphaScreen AMA1-biotinylated RON2 peptide binding; Potency, µM (top dose mostly 58.2 µM), hits mostly inhibitors; 360,000 compounds, 0.2% hits; also: nearly all actives have a fitted effect of over 45% in size
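AMA1 (3D7) with his tag at 25 nM final met compounds first, then biotinylated RON2 peptide at 25 nM; detection used donor plus acceptor beads, 10 µg/mL apiece, read by AlphaScreen after 30 min at room temperature.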
SARS PLpro yeast = qHTS of Yeast-based Assay for SARS-CoV PLP; S. cerevisiae expressing SARS-CoV PLpro, growth rescue; Potency, µM (highest dose often 32.9 µM), hits mostly activators; 330,000 compounds, 0.19% hits; AID 485353, 2010; calls by dose curve; also: nearly all actives have a fitted effect of over 55% in size
Pf growth 48h = Primary qHTS for delayed death inhibitors of the malarial parasite plastid, 48 hour incubation; P. falciparum luciferase growth in erythrocytes, 48 h; Potency, µM (series often up to 28.7 µM), actives largely listed as inhibitors; 310,000 compounds, 5.9% hits; AID 504832, 2011
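Here the parasites carry a stable luciferase gene and grow inside erythrocytes in Albumax-based RPMI medium with compound for one erythrocytic cycle. Activity is scored as loss of luminescent signal.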
Pf growth 96h = Primary qHTS for delayed death inhibitors of the malarial parasite plastid, 96 hour incubation. P. falciparum luciferase reporter growth, 96 h. Potency, µM (highest dose often 28.7 µM), usual class: inhibitors. 320,000 compounds, 6.9% hits
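Readout is luminescence from an integrated firefly luciferase in P. falciparum. Red cells, 2% hematocrit and 0.05% parasitemia final, were cultured with compound through two parasite generations (96 hours) at 37 C, 5% CO2.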
Large screens that a line does not name were inactive. Unless noted, calls follow the shape of the dose curve; as a rule, active = well fitted curve in the direction sought with a large enough effect; inconclusive = small, poorly fitted or top-dose-only effect, or another doubt; inactive = no such curve, though single readings can be large; an effect the other way counts as inactive or inconclusive.

O=C(c1cccc(NS(=O)(=O)c2ccc(Br)cc2)c1)N1CCCCC1	none
Cc1cccc(N(Cc2ccccc2)C(=O)c2ccc(F)c(S(=O)(=O)N3CCOCC3)c2)c1	Pf growth 48h 11.7µM, Pf growth 96h 11.7µM
CCCNC(=O)C1(C)CCN(Cc2noc(-c3ccccc3OC)n2)C1 (centres undefined)	none (no result: SARS PLpro yeast, Pf growth 48h, Pf growth 96h)
CC(C)CCNC(=O)c1cnn2c(C(F)(F)F)cc(-c3ccco3)nc12	Pf growth 48h inconclusive, Pf growth 96h 9.28µM
C=CCN1C(=S)N[C@@H]2CS(=O)(=O)C[C@@H]21	none
O=C(Nc1ccc2nc(-c3cccnc3)[nH]c2c1)C12CC3CC(CC(C3)C1)C2	Pf growth 48h 11.7µM
CCOC(=O)/C(=C/C=C1\Sc2cc(OCC)c(OCC)cc2N1CC)C(C)=O	Pf growth 48h 7.4µM
COc1ccc(C2=NN(C(=O)CSc3ncccn3)C(c3ccc(C)cc3)C2)cc1 (centres undefined)	Pf growth 48h inconclusive, Pf growth 96h inconclusive
O=C(c1ccco1)N1N=C(c2ccncc2)CC1(O)C(F)(F)F (centres undefined)	Pf growth 96h 5.2µM
CC1=C(C(=O)Nc2ccccc2)C(c2ccncc2)C(C#N)=C(SCC(=O)Nc2ccccc2)N1 (centres undefined)	none (no result: Pf growth 48h)
COc1ccc(OC)c(-c2cc(C(=O)N3CCN(c4ncccn4)CC3)c3ccccc3n2)c1	Pf growth 48h inconclusive, Pf growth 96h inconclusive
C[C@@H](C(=O)Nc1ccc2ccccc2c1)[C@@H]1C[C@@]1(C)[C@@H](NC(=O)c1ccccc1)c1ccccc1	Pf growth 48h inconclusive, Pf growth 96h 13µM
O=C(Cc1ccc(Cl)cc1)Nc1ccccc1Sc1ccccc1	Pf growth 96h inconclusive
CCc1ccc(NC(=O)C(NS(=O)(=O)c2cccc3nsnc23)c2ccccc2)cc1 (centres undefined)	none
CC(=O)c1cccc(Nc2cc(C)nc3c(C)cc(C)cc23)c1	Pf growth 48h 9.3µM, Pf growth 96h inconclusive
CCOc1ccc(NC(=S)Nc2ccc(C)c([N+](=O)[O-])c2)cc1	Pf growth 96h 2.1µM (no result: Pf growth 48h)
O=C(O)c1ccc(CSc2nc(-c3ccc(Cl)cc3)cc(C(F)(F)F)n2)cc1	none
CCOc1ccc(NC(=S)N(CCN2CCOCC2)Cc2cc3cc4c(cc3[nH]c2=O)OCCO4)cc1	Pf growth 48h inconclusive, Pf growth 96h inconclusive
O=C(Nc1ccc(F)c(F)c1)c1ccc(F)c(S(=O)(=O)N2CCC3(CC2)OCCO3)c1	Pf growth 48h inconclusive, Pf growth 96h 10µM
C=CCOC(=O)C1=C(C)NC(SCC(=O)N(CC)CC)=C(C#N)C1c1ccccc1 (centres undefined)	Pf growth 48h inconclusive
Cc1ccc(C(=O)OCc2c(C)noc2C)cc1NC(=O)c1ccco1	Pf growth 96h 10µM
CCCC1(C(=O)O)NC(c2ccc(OC)cc2O)C2C(=O)N(c3ccc(OC)cc3)C(=O)C21 (centres undefined)	Pf growth 96h 14.7µM (no result: Pf growth 48h)
O=C(Nc1nc2ccccc2n1CCN1CCOCC1)c1ccc(Cl)cc1	Pf growth 48h 13.1µM, Pf growth 96h inconclusive
CCOC(=O)C1(CCOc2ccccc2)CCN(Cc2ccc(O)c(Cl)c2)CC1	Pf growth 48h inconclusive, Pf growth 96h inconclusive
COc1cc(/C=C/c2nnc3c4ccccc4ncn23)cc(OC)c1OC	Pf growth 48h 9.28µM, Pf growth 96h inconclusive
Cc1c(NC(=O)CN2C(=O)NC3(CCCC3)C2=O)c(=O)n(-c2ccccc2)n1C	none
C[C@H](NC(=O)c1[nH]cnc1C(=O)Nc1ccc(CNC(=O)OC(C)(C)C)cc1)C(=O)OCc1ccccc1	Pf growth 48h 9.28µM
Cc1sc2ncnc(SCC(=O)Nc3cccc(S(N)(=O)=O)c3)c2c1C	none (no result: Pf growth 48h, Pf growth 96h)
O=C(CCNC(=O)c1ccc(Cl)cc1)Nc1ncccc1O	none
CCOC(=O)/C(N=O)=C(\O)C1CCN(C(=O)OCC)CC1	Pf growth 96h 13µM (no result: Pf growth 48h)
Cc1ccc(CNC(=O)CS(=O)Cc2nc(-c3ccccc3Cl)oc2C)cc1 (centres undefined)	none
CCOc1ccc(NC(=O)C(CC)n2nc(C)c3c(C)n(-c4ccccc4)nc3c2=O)cc1 (centres undefined)	Pf growth 48h inconclusive, Pf growth 96h 13µM
O=C1NC2(CCN(Cc3ccccc3)CC2)Oc2ccccc21	Pf growth 48h inconclusive, Pf growth 96h inconclusive
CN(C)S(=O)(=O)c1cccc(C(=O)C2=C3SC=C(c4ccccc4)N3CC2)c1	Pf growth 96h 3.29µM
CCN1CCN(c2ccc(S(=O)(=O)N3CCOCC3)cc2NC(=O)CCOc2ccccc2)CC1	Pf growth 96h inconclusive
CCOC(=O)c1ccc(NC(=O)C23CCC(C)(C(=O)O2)C3(C)C)cc1 (centres undefined)	none
Cc1ccc2cc(CN(CCN3CCCC3)C(=O)Nc3ccc(F)cc3)c(=O)[nH]c2c1C	Pf growth 48h 13µM
COc1ccc(Cl)cc1NC(=O)CN(C)C(=O)CSc1ccc2c(c1)OCCO2	Pf growth 48h inconclusive
O=C(N/N=C/c1ccc(Cl)cc1Cl)c1cccc(F)c1	none
CCn1cc(C(=O)N[C@@H](CCSC)C(=O)NCCO)c(=O)c2cc3c(cc21)OCO3	Pf growth 48h 8.3µM, Pf growth 96h 6.6µM
O=C(N=C1SC2CS(=O)(=O)CC2N1Cc1ccccc1)C1CCCCC1 (centres undefined)	Pf growth 96h inconclusive
O=C(CCc1ccc(S(=O)(=O)N2CCOCC2)cc1)Nc1nc(COc2ccccc2)cs1	Pf growth 48h 12µM (no result: Pf growth 96h)
COc1ccc(Cl)cc1NC(=O)CN(C)C(=O)CCSc1ccc(C)cc1	Pf growth 48h 12µM, Pf growth 96h 12µM
CCOc1ccc(CNC(=S)N/N=C\c2ccc([N+](=O)[O-])cc2)cc1	Pf growth 48h 13µM, Pf growth 96h inconclusive
COc1ccc(OC)c(/C=C/C(=O)Nc2cccc(S(=O)(=O)NC3=NCCCCC3)c2)c1	Pf growth 48h 10µM, Pf growth 96h inconclusive
CC1=C(C(=O)OC2CCCC2)C(c2coc3ccccc3c2=O)C2=C(CC(C)(C)CC2=O)N1 (centres undefined)	Pf growth 48h 4.1µM, Pf growth 96h inconclusive
Cn1c(=O)c2c(nc(CN3CCN(Cc4ccccc4)CC3)n2Cc2cccc(Cl)c2)n(C)c1=O	Pf growth 48h 2.1µM, Pf growth 96h 1.2µM
CCn1nc(C(=O)Nc2nc(-c3ccccn3)cs2)c2ccccc2c1=O	Pf growth 48h 2.3µM, Pf growth 96h 2.6µM
O=c1c2cnn(-c3ccccc3)c2nnn1/N=C/c1cccnc1	Pf growth 48h inconclusive
O=C(Nc1oc2ccccc2c(=O)c1-c1ccc2c(c1)OCO2)c1ccco1	none (no result: SARS PLpro yeast, Pf growth 48h, Pf growth 96h)
COc1ccc(C2CC(c3cccs3)=NN2C(=O)c2ccccc2)cc1OC (centres undefined)	Pf growth 96h 0.415µM (no result: Pf growth 48h)
COC(=O)Nc1ccc(S(=O)(=O)N2CCN(c3ccc(F)cc3)CC2)cc1	none (no result: Pf growth 96h)
Cc1ccc(C)c(NS(=O)(=O)c2ccc(-c3cnc(C4CC4)o3)cc2)c1	Pf growth 48h inconclusive, Pf growth 96h inconclusive
CCOC(=O)c1c(NC(=O)CSc2nnc(C)s2)sc2c1CCN(C)C2	Pf growth 48h 6.57µM, Pf growth 96h inconclusive
